# Source: PubChem BioAssay (National Center for Advancing Translational Sciences (NCATS))
# The sample as a whole holds a higher share of hits than the screen did.
# Shiga inhibitor = inhibitors of Shiga toxin in Vero cells; inhibition, % at 38.7 µM; actives 9.2% (n = 290,000); Vero cells, Shiga toxin protein synthesis inhibition reporter; in the data active = inhibition mostly above about 28%, no sharp cut-off; inactive = mostly below about 43%; also: 0% is about no effect
# Marburg entry inh = inhibitors of Marburg virus binding or cell entry; AID 540276; Potency, µM (doses to about 37.8 µM), for the others: at the highest dose activity change, negative = inhibition, actives largely listed as inhibitors; actives 1.8% (n = 300,000); Marburg virus pseudotyped entry inhibition, cell reporter; calls by dose curve; tested in HEK293 cells; also: potency is read from the fitted curve at half-maximal effect; % is scaled to controls: 0 for no effect and ±100 for the full control effect
# AMA1 RON2 block = AMA1-RON2 (P. falciparum) interaction inhibition. actives 0.2% (n = 360,000). AlphaScreen AMA1-biotinylated RON2 peptide binding. Potency, µM (doses to about 58.2 µM), for the others: top-dose activity change, negative = inhibition, actives largely listed as inhibitors; active = well fitted inhibition curve with a large enough effect; inconclusive = small, poorly fitted or top-dose-only effect; inactive = no such curve, though single readings can be large or run the other way;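 also: potency is read from the fitted curve at half-maximal effect; 0% = vehicle wells and -100% = peptide control; nearly all actives have a fitted effect of over 45% in size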
#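 AMA1 (3D7) with his tag at 25 nM final met compounds first, then biotinylated RON2 peptide at 25 nM; detection used donor plus acceptor beads, 10 µg/mL apiece, read by AlphaScreen after 30 min at room temperature.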
# CHX counter = counter-screen hit for Shiga toxin inhibitors, cycloheximide. cell reporter, cycloheximide protein synthesis inhibition counterscreen. max response, %. actives 12% (n = 300,000); in the data active = max response mostly above about 13%, no sharp cut-off; inactive = mostly below about 14%; also: read at 38.3 µM for the half of the compounds with a filed dose; 0% is about no effect
# Lassa entry inh = Lassa virus entry inhibition; Lassa virus pseudotype entry inhibition, cell reporter; Potency, µM (series often up to 37.9 µM), for the others: top-dose activity change, negative = inhibition, actives largely listed as inhibitors; actives 1.2% (n = 300,000); calls by dose curve; tested in HEK293 cells; also: potency is read from the fitted curve at half-maximal effect; % is scaled to controls: 0 for no effect and ±100 for the full control effect; nearly all actives have a fitted effect of over 50% in size
# An asterisk follows results filed as active; ? = inconclusive; . = no result shown; [ ] = another dose, or the depositor's remark.
SMILES,Shiga inhibitor,Marburg entry inh,AMA1 RON2 block,CHX counter,Lassa entry inh
CSc1ccc(Nc2nn(-c3ccc(OC(F)(F)F)cc3)nc2C(C)=O)cc1,.,-1%[46.1 µM],.,.,6%[46.1 µM]
COc1ccc(NCc2cc3cc4c(cc3n(CC(=O)Nc3ccccc3)c2=O)OCO4)cc1,.,.,.,.,5%[46.1 µM]
O=C(NCC(O)c1nc2ccccc2[nH]1)c1cc([N+](=O)[O-])ccc1F (centres undefined),.,.,-5%,.,.
COc1cc(/C=N/c2oc(-c3ccccc3)cc2C#N)ccc1O,28,3%,13%,19*,11%
O=C(Nc1ccc(C(F)(F)F)cc1)C1CCCN(c2cnccn2)C1 (centres undefined),.,5%[46.1 µM],.,.,-2%[46.1 µM]
Cn1c(=O)n(CCc2ccccc2)c2ccccc21,.,0%,13%,18*,14%
Cc1cc(NC(=O)Nc2ccc(C)c(C)c2)no1,97*,?,-6%,43*,11%
CCOC(=O)NN=C1C[C@@H](O)[C@@H](O)[C@@H]2[C@H]3C(=O)N(Cc4ccccc4)C(=O)[C@@H]3CC[C@@H]12,.,25%[14.2 µM],.,.,.
S=C(NCCCCc1ccccc1)NCc1ccccc1,-2,.,23%,-3,.
CC(=O)Nc1ccc(OCC(O)Cn2ccnc2)cc1 (centres undefined),78*,.,-5%,35*,.
CCn1c(NCc2ccc3c(c2)OCO3)nc2ccccc21,73,?,-21%,22*,19%
CC1(C)CC(NC(=O)N2c3ccccc3Sc3ccccc32)CC(C)(C)N1,-3,3.2µM*,-6%,-2,-4%
N=c1n(Cc2ccccc2)c2ccccc2n1CC(O)COc1ccccc1 (centres undefined),-15,3.7µM*,-10%,-8,?
Cc1ccc(Cc2nc3ccccc3nc2SCC(=O)Nc2ccc3c(c2)OCO3)cc1,.,.,.,.,26%[46.1 µM]
N#Cc1c(NC(=S)NC(=O)c2ccccc2)sc2c1CCC2,37,?,77%,32*,21%
COC(=O)c1nn(-c2ccc3c(c2)CCN3C(C)=O)cc1O,-36,?,6%,-11,2.6µM*
O=C(Nc1ccccc1O)c1ccc([N+](=O)[O-])cc1,78*,.,9%,27*,.
COC(=O)CN(c1ccccc1)S(=O)(=O)c1ccccc1,19,4%,4%,1,23%
CN1c2ccccc2-c2nc(SCC(=O)Nc3ccccc3)ncc2S1(=O)=O,.,.,.,.,-14%[46.1 µM]
Cc1cc(C)cc(N2CC(O)=C(c3nc4ccccc4c(=O)[nH]3)C2=N)c1,-3,?,3%,1,-17%
Cc1cc(C=C2C(=O)CCCC2=O)c(C)n1-c1ccccc1,10,-9%,-10%,16*,7%
Cc1ccc(CNC(=O)C2CCN(c3nc(C)cc(C)n3)CC2)cc1,.,3%[46.1 µM],3%,.,21%
COc1ccc(Nc2oc(COc3cccc(C)c3)nc2C#N)cc1,76*,?,-23%,60*,11µM*
O=C(COc1ccccc1F)N/N=C1\CCCc2ccccc21,79*,2%,50%,35*,-27%
COc1ccc(C2CCCN2C(=S)Nc2ccc(C)cc2Cl)cc1OC (centres undefined),64*,?,0%,43,-25%[46.1 µM]
SMILES,Shiga inhibitor,Marburg entry inh,AMA1 RON2 block,CHX counter,Lassa entry inh
N#Cc1ccc(NC(=O)COC(=O)c2cccc(S(=O)(=O)N3CCCC3)c2)cc1,.,.,-7%,.,.
O=C(NC(=S)Nc1cccnc1Cl)c1ccc(Cl)cc1,114*,8%[46.1 µM],30%,50*,?
CN1CCC(N(C)C(=O)c2ccc(Cl)c(S(=O)(=O)N3CCOCC3)c2)CC1,.,?,-14%,.,0%
Cc1cccc(-c2cccc(NC(=O)C3CCCN(C(=O)c4ocnc4C)C3)c2)c1 (centres undefined),40*,?,-19%,29*,3.5µM*
COc1ccc(/C=C/C(=O)NCc2cccnc2)cc1,8,-1%,10%,8,23%
CCOc1ccc(OCCC(=O)OCC(=O)Nc2ccc3c(c2)OCCO3)cc1,.,4%[46.1 µM],-2%,.,8%
Cc1ccc(SCC(=O)O/N=C(\N)c2cccnc2)cc1,27,-3%,4%,17*,13%
Cc1c(Cl)cccc1NC(=O)COCc1cc(-c2ccc3c(c2)OCO3)on1,.,.,.,.,7%[46.1 µM]
C/C(=N/Nc1ccc([N+](=O)[O-])cc1)c1ccc(C)cc1C,94*,-46%,4%,42*,-15%
CCNC(=S)NNC(=O)c1csc(C(C)C)c1,77*,?,31%,51*,4%
CCC1(c2ccccc2)NC(=S)N(c2ccc(C)c(C)c2)N1 (centres undefined),36*,27%[46.1 µM],54%,40*,8%
Cc1ccc(C(=O)Nc2cnc3ccccc3c2)cc1,-28,?,-20%,-10,5µM*
COc1ccccc1CNC(=O)CSc1ccc(-c2cccc([N+](=O)[O-])c2)nn1,-8,-1%[46.1 µM],-15%,-5,1%
CCc1ccccc1OCC(=O)N1CCN(c2ncccn2)CC1,.,1%,17%,.,-1%
CC(=O)CCC(=O)N1CCCC(CNC(=O)c2ccc(-c3ccccc3)cc2)C1 (centres undefined),42*,.,-5%,21*,.
COc1ccc(C2=NCCn3nc4cc([N+](=O)[O-])ccc4c32)cc1,.,.,19%,.,.
O=C(COc1ncnc2sccc12)NC1CCS(=O)(=O)C1 (centres undefined),6,-1%[46.1 µM],-7%,-2,?
COc1cccc(/C=N/NC(=O)c2cccc3ccccc23)c1,8,24%[46.1 µM],0%,13,10%[46.1 µM]
CCOC(=O)c1cc2c(=O)n3ccccc3nc2n(CCCOC)c1=NC(=O)c1cc2ccccc2o1,.,7%[46.1 µM],.,.,-3%[46.1 µM]
Cc1cc(NC(=S)Nc2cccc3ccccc23)n[nH]1,70*,?,8%,28*,10%
O=C(COC(=O)C1CC(=O)N(Cc2ccccc2)C1)c1ccc(Br)cc1 (centres undefined),-7,3%,-7%,-1,8%
CCCCn1c(N)c(N(CCOC)C(=O)c2oc3c(Cl)cccc3c2C)c(=O)[nH]c1=O,.,.,0%,.,.
OCCNCC(O)Cn1c2ccccc2c2ccccc21 (centres undefined),14,.,0%,4,.
CSc1ccccc1OCc1cc(C(=O)N2CCCC2c2nonc2C)no1 (centres undefined),91*,-15%[46.1 µM],-5%,48*,-1%[46.1 µM]
CN(C)C=NC(=O)c1cc(C(=O)c2ccc(C(C)(C)C)cc2)c[nH]1,83*,?,-2%,44*,3.2µM*
COc1cccc(NC(=O)Cn2c(=O)n(-c3cccc(OC)c3)c(=O)c3c4c(sc32)CCCC4)c1,.,?,.,.,18%[46.1 µM]
O=C(Nc1ccc(-c2nc3ccccc3o2)cc1)c1ccc(N2CCOCC2)c([N+](=O)[O-])c1,24,?,10%,8.5*,-17%
COc1cccc(CSc2nc3ccccc3[nH]2)c1,68,?,-14%,30*,-13%
CC(=O)COc1cccc2ccc(/C=C/c3ccc(Br)s3)nc12,36*,.,37%,20,.
